For 30 molecules, residual activity results are on record in ChEMBL document CHEMBL2218924, “A broad activity screen in support of a chemogenomic map for kinase signalling research and drug discovery” (Biochem J, 2013).

For the assay, the target named is Proto-oncogene tyrosine-protein kinase ROS (Homo sapiens) (UniProt P08922). The settings on record: at 10 µM.
Proto-oncogene tyrosine-protein kinase ROS (Homo sapiens), sequence (P08922 whole entry): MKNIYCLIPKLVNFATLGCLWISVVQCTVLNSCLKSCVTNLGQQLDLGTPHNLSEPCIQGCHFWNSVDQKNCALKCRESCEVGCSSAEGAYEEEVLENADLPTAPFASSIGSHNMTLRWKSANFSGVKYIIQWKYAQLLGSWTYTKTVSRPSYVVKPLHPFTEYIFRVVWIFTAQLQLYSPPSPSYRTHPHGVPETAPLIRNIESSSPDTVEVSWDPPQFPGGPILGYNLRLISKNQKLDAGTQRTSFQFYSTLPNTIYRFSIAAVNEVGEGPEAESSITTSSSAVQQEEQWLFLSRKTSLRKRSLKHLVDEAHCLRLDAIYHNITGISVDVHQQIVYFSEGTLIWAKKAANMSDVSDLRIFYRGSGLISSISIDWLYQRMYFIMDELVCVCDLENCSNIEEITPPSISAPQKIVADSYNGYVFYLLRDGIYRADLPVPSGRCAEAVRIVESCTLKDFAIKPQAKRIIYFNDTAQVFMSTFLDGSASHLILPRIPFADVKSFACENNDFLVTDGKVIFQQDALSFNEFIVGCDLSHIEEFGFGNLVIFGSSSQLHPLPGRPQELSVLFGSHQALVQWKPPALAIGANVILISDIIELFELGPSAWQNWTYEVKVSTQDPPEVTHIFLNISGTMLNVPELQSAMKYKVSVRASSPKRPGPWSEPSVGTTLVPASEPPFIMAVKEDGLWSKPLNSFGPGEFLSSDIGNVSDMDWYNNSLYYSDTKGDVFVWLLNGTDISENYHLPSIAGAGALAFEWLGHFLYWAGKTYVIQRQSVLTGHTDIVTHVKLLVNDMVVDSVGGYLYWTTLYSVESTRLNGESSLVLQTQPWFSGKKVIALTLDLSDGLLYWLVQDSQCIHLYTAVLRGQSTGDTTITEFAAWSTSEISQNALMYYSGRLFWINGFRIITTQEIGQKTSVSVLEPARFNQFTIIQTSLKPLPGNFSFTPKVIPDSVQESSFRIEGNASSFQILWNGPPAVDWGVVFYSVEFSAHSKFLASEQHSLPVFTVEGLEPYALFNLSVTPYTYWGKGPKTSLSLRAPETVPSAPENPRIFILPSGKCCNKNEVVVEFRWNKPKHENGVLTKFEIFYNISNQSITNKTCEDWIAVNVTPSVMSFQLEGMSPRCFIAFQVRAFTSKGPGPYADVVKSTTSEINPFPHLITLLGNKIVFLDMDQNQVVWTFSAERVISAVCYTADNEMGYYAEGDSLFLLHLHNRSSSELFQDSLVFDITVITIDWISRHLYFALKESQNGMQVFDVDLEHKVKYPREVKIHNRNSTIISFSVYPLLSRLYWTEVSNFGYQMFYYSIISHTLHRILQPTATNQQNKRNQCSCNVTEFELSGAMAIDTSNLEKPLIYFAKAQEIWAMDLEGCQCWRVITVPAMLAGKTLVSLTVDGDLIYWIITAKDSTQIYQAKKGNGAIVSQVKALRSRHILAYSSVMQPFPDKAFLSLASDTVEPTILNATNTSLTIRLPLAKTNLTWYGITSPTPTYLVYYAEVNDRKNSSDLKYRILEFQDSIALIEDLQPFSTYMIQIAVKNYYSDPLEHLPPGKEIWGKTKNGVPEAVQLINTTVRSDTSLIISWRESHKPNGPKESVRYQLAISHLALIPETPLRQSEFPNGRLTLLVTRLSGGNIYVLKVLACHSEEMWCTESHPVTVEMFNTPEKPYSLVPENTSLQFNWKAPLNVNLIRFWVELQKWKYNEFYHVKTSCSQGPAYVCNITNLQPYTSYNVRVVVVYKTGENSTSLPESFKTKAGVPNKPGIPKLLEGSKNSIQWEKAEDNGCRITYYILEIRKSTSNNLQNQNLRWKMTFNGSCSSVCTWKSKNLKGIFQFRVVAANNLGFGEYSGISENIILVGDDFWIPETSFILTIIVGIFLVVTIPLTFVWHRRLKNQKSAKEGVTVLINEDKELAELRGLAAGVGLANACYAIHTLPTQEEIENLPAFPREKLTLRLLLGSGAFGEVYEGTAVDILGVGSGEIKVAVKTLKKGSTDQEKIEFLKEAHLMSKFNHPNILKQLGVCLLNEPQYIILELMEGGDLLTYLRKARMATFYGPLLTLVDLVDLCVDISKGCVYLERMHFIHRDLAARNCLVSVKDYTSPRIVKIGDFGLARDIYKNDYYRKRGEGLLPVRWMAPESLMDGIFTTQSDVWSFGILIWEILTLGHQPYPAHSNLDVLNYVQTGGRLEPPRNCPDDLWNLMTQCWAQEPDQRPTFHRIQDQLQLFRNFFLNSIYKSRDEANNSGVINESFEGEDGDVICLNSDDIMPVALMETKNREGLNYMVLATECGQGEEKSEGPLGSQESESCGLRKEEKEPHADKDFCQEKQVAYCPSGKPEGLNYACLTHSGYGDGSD
What is called residual activity is the signal under treatment as a percentage of the control signal. As for `CCN(CC)CCCCN1c2ccccc2Oc2ccc(Cl)cc21`, the residual activity worked out at 101%.

With `c1ccc(-c2n[nH]c3c2oc2ccccc23)cc1`, the residual activity worked out at 93%.

In the case of `N#CC(C#N)=C(N)/C(C#N)=C/c1ccc(O)cc1`, the residual activity turned out to be 92%.

For the molecule `Cc1nc2cc3nc(-c4cccs4)cnc3cc2n1C`, the residual activity was found to be 112%.

In the case of `Cc1cc(Nc2nc(-c3ccccc3)nc3ccccc23)n[nH]1`, the residual activity stood at 40%.

For `Oc1ccc(Nc2nc(-c3ccc(Cl)cc3)cs2)cc1`, the residual activity is 97%.

Consider `CC(=O)O/N=C1\C(=C2\C(=O)Nc3cc(Br)ccc32)Nc2ccccc21`, for which the residual activity was found to be 90%.

`CO[C@@H]1[C@H](N(C)C(=O)c2ccccc2)C[C@H]2O[C@]1(C)n1c3ccccc3c3c4c(c5c6ccccc6n2c5c31)C(=O)NC4`: the residual activity is 50%.

Turning to `Oc1ccc(-c2nc(-c3ccc(F)cc3)c(-c3ccncc3)[nH]2)cc1`, the residual activity was 104%.

Regarding `COc1cc2ncnc(N3CCN(C(=O)Nc4ccc(Oc5ccccc5)cc4)CC3)c2cc1OC`, the residual activity came out at 86%.

As to `COc1cc2ncnc(Nc3ccc(NC(=O)c4ccccc4)cc3)c2cc1OC`, the residual activity turned out to be 102%.

In the case of `O=C1NC(=O)c2cc(Nc3ccc(F)cc3)c(Nc3ccc(F)cc3)cc21`, the residual activity amounted to 92%.

For the molecule `COc1cc2ncnc(Nc3ccc(Oc4ccccc4)cc3)c2cc1OC`, the residual activity was 101%.

In the case of `NC(=O)c1ccc2[nH]c(-c3ccc(Oc4ccc(Cl)cc4)cc3)nc2c1`, the residual activity is 84%.

For the molecule `O=C1Nc2ccc(Br)cc2/C1=C\c1cc2c([nH]1)CCCC2`, the residual activity stood at 80%.

For the molecule `CC(C)n1cnc2c(NCc3ccccc3)nc(NCCCO)nc21`, the residual activity stood at 93%.

For `c1ccc(-c2n[nH]cc2-c2ccnc3ccccc23)nc1`, the residual activity amounted to 93%.

Consider `CC#CC(=O)Nc1cc2c(Nc3ccc(F)c(Cl)c3)ncnc2cn1`, for which the residual activity is 92%.

Consider `CC(=O)c1ccc(N2CCOCC2)cc1O`, for which the residual activity came to 98%.

Turning to `Oc1n[nH]c2nnc(-c3c(-c4ccccc4)nn4ccccc34)cc12`, the residual activity amounted to 87%.

`c1ccc2c(-c3ccncc3)c[nH]c2c1`: the residual activity is 92%.

For the molecule `Nc1n[nH]c2nnc(-c3c(-c4ccccc4)nn4ccccc34)cc12`, the residual activity was 80%.

Consider `O=C1NC(=O)/C(=C\c2ccc3nccnc3c2)S1`, for which the residual activity stood at 99%.

For the molecule `COc1cccc(-c2cc(=O)c3ccccc3o2)c1N`, the residual activity turned out to be 97%.

As for `CO[C@H]1[C@@H](OC)C[C@H](C)[C@@H](OC)C2=CC(=O)C=C(NC(=O)/C(C)=C/C=C/[C@H](OC)[C@@H](OC(N)=O)/C(C)=C/[C@@H]1C)C2=O`, the residual activity was 94%.

For `Cc1cccc(-c2[nH]c(C(C)(C)C)nc2-c2ccc3c(c2)OCO3)n1`, the residual activity amounted to 94%.

Consider `C[C@@H](N)[C@H]1CC[C@H](C(=O)Nc2ccncc2)CC1`, for which the residual activity turned out to be 105%.

Turning to `CC(C)n1cnc2/c(=N/c3cccc(Cl)c3)nc(NCCO)[nH]c21`, the residual activity is 63%.

In the case of `N#C/C(=C(\N)Sc1ccc(N)cc1)c1ccccc1C(F)(F)F`, the residual activity came to 89%.

For the molecule `Cn1nc2c3c(cccc31)C(=O)c1ccccc1-2`, the residual activity came to 88%.
